# Reference: PubChem BioAssay AID1345085 (National Center for Advancing Translational Sciences (NCATS), 2018)
# Results filed as inconclusive are left out. Where a call stands in place of a potency, no number is given. Active and inactive are the calls of the source. Calls follow the shape of the dose curve; as a rule, active = well fitted cell-killing curve with a large enough effect; inconclusive = small, poorly fitted or top-dose-only effect, or effect the other way; inactive = no such curve, though single readings can be large or run the other way.
# System: CAOV3
# Assay: Confirmatory qHTS for gynecologic anti-cancer compounds from libraries of approved drugs and bioactive compounds; also: nearly all actives have a fitted effect of over 55% in size
# Details: gynecologic cancer cell panel viability, ATPlite luminescence, 48 h; series mostly up to 57.6 µM
# Source text: National Center for Advancing Translational Sciences [NCATS] Assay Overview: Chemotherapeutic drug responses vary from cancer to cancer and from patient to patient. These variations could be caused by a number of factors including patient genomic background, tumor mutations, tumor heterogeneity, and aspects of drug treatment. Chemotherapeutic drug resistance is also a common issue and can lead to ineffective treatment and patient death. Here we have profiled the cell killing effects of thousands of compounds to characterize the responses in three gynecological cancers, identify cancer-selective compounds, and understand the diversity of responses to these compounds from pan-cancer suppressors to single cell line selective compounds. In this assay, we screened a 7,914 compound drug library that included approved drug and bioactive compounds in six ovarian, three cervical, and two placental cancer cell lines using the ATPlite assay for cell viability. ATPlite is a luminescence based assay reliant on the conversion of a luciferase substrate to light in the presence of ATP. As a cytotoxic compound will suppress growth and decrease the number of cells, the concentration of ATP will decrease, and less light signal will be detected in the well. Hits were selected from the primary screen for follow-up confirmation. For the confirmation screens, the ovarian cancer cell lines included CAOV-3, SK-OV-3, SW 626, ES-2, PA-1, and TOV-21G. The cervical cancer cell lines included HeLa, Ca Ski, and C-33 A. The placental cancer cell lines included JEG-3 and JAR. HEK 293T cells were used as the control cell line to determine the selectivity index. The ATPlite assay was used to determine the IC50 values.
# Assay Protocol Summary: 1,000 cells in 4 uL of media were dispensed into white, solid bottom 1536-well plates using a Multidrop Combi (Thermo Scientific). The Assay plates were incubated for 16 hours at 37 C with 5% CO2 in assay plates, followed by the addition of 23 nL of DMSO or drug dissolved in DMSO. . Each compound was assayed in 11 concentrations (1:3 dilution) from 57.5 uM to 0.977 nM, using the automated Wako 1536 Pin Tool workstation and incubated at 37 C with 5% CO2 48 hours. 4 uL of ATPlite, the ATP monitoring reagent, was then added to the each well of the assay plates using the Multidrop Combi reagent dispenser followed by incubation for 15 minutes at room temperature. The resulting luminescence was measured using the ViewLux plate reader.
# Potency is read from the fitted curve at half-maximal effect.
row,SMILES,Potency
1,CCNC(=O)C[C@@H]1N=C(c2ccc(Cl)cc2)c2cc(OC)ccc2-n2c(C)nnc21,1220 nM (active)
2,C/C=C(/C)C(=O)O[C@H]1C(C)=C2[C@H]([C@@H]1OC(=O)CCCCCCC)[C@@](C)(OC(C)=O)C[C@H](OC(=O)CCC)[C@@]1(O)[C@H]2OC(=O)[C@@]1(C)O,9680 nM (active)
3,CCC(=O)O[C@H]1CC[C@H]2[C@@H]3CCC4=CC(=O)CC[C@]4(C)[C@H]3CC[C@]12C,inactive
4,C[C@]12CC[C@H]3[C@@H](CCC4=CC(=O)CC[C@@H]43)[C@@H]1CC[C@@H]2OC(=O)CCc1ccccc1,inactive
5,CCN1CCN(C(=O)Cc2ccc(Nc3ncc(F)c(Nc4ccc(C(=O)Nc5ccccc5Cl)cc4)n3)cc2)CC1,inactive
6,C[C@H]1CCC/C=C/C2C[C@H](O)C[C@H]2[C@H](O)/C=C/C(=O)O1 (some centres undefined),306 nM (active)
7,C=C(C)[C@H]1Cc2c(ccc3c2O[C@@H]2COc4cc(OC)c(OC)cc4[C@@H]2C3=O)O1,inactive
8,O=C(O)Cc1ccccc1,inactive
9,CCOc1ccccc1-n1c(C(C)N2CCN(C(=O)COc3ccc(Cl)cc3)CC2)nc2ccccc2c1=O (centres undefined),inactive
